# Laboratory results from PubChem BioAssay (NCATS).
# Calls of active or inactive are those of the source. Calls come from the whole dose curve; as a rule, active = well fitted activation curve with a large enough effect; inconclusive = small, poorly fitted or top-dose-only effect; inactive = flat fitted curve, though single readings scatter.
# Assay: Confirmation and Secondary Assay for Modulators of Hemoglobin Beta Chain Splicing at IVS2 705 locus (AID 930);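 note: HeLa cells stably expressing the EGFP-705 splicing reporter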
# Conditions: HeLa EGFP-705 splicing reporter, GFP fluorescence, 48 h; series mostly up to 46.1 µM
# Method in brief: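 Splice-correction reporter: EGFP cDNA split by beta-globin intron 2 bearing the 705 mutation, stably in HeLa. Compound incubation 2 days, 37C; fluorescent objects 5-250 µm summed per well.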
row,SMILES,outcome
1,CC(N)CCCC(C)(C)O (stereo not given),inactive
2,NCc1ccc(S(N)(=O)=O)cc1,inactive
3,CC(=O)Oc1cccc(O)c1,inactive
4,COc1ccc2cc(CCC(C)=O)ccc2c1,inactive
5,Cc1cc(NC(=O)C2=C(O)c3ccccc3S(=O)(=O)N2C)no1,inactive
6,NS(=O)(=O)c1cc2c(cc1C(F)(F)F)NCNS2(=O)=O,inactive
7,O=C1c2cccc(O)c2C(=O)c2c(O)cccc21,inactive
8,O=C(O)c1ccccc1OP(=O)(O)O,inactive
9,Nc1ccc(C(=O)Oc2ccccc2)c(O)c1,inactive
10,CN1C(C)(C)CCCC1(C)C,inactive
